According to PubChem BioAssay AID1159580 (chemical genetic matrix, 2015):
Values joined by “and” are separate entries in the source; they are usually repeats but may differ in a detail not shown here. Identical values can stand only once. Among all 5,500 compounds or so, about 2,000 (36%) were called active. Inconclusive results (about 18%) are left out. Cut-off read from the data, not from the text of the source: active = normalized growth mostly below about 0.91 (no sharp cut-off); inconclusive = no clear call, values can overlap the other calls; inactive = mostly above about 0.92. The list shows a part of the results. Some compounds were tested as several samples or in several runs, with calls that do not always agree.

Assay: chemical genetic growth profiling, strain panel (AID 1159580);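 note: tested at 20 µM; growth read once vehicle control cultures reached saturation at 30 °C; 1 = growth at the plate median or of vehicle wells; lower values mean less growth of the strain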
Details: growth OD

Measured: normalized growth

CC(C)COCC(CN(Cc1ccccc1)c1ccccc1)N1CCCC1 (stereo not given)
inactive: S. cerevisiae deletion strains, locus YKL009W, strain mrt4, stronger effect = lower value 0.935 | S. cerevisiae deletion strains, locus YKL068W, stronger effect = lower value 0.989 | S. cerevisiae deletion strains, locus YKL085W, strain MDH1 (second series), stronger effect = lower value 0.979 | S. cerevisiae deletion strains, locus YKL085W, strain MDH1, stronger effect = lower value 0.979 | S. cerevisiae deletion strains, locus YKL160W, strain elf1, stronger effect = lower value 1.02 | S. cerevisiae deletion strains, locus YKL190W, strain CNB1, stronger effect = lower value 0.923 | S. cerevisiae deletion strains, locus YKR026C, strain gcn3, stronger effect = lower value 1.03 | S. cerevisiae deletion strains, locus YKR091W, strain srl3, stronger effect = lower value 1.02 | S. cerevisiae deletion strains, locus YLL001W, strain dnm1, stronger effect = lower value 1.03 | S. cerevisiae deletion strains, locus YLL026W, stronger effect = lower value 1.02 | S. cerevisiae deletion strains, locus YLL041C, strain sdh2, stronger effect = lower value 1.05 | S. cerevisiae deletion strains, locus YLR027C, strain aat2, stronger effect = lower value 1.01 | S. cerevisiae deletion strains, locus YLR039C, strain RIC1, stronger effect = lower value 0.705 | S. cerevisiae deletion strains, locus YLR102C, strain apc9, stronger effect = lower value 0.989 | S. cerevisiae deletion strains, locus YLR113W, strain HOG1, stronger effect = lower value 1.01 | S. cerevisiae deletion strains, locus YLR221C, strain rsa3, stronger effect = lower value 0.996 | S. cerevisiae deletion strains, locus YLR258W, strain gsy2, stronger effect = lower value 1.03 | S. cerevisiae deletion strains, locus YLR262C, strain YPT6 (second series), stronger effect = lower value 1.01 | S. cerevisiae deletion strains, locus YLR268W, strain sec22, stronger effect = lower value 0.935 | S. cerevisiae deletion strains, locus YLR320W, strain mms22, stronger effect = lower value 0.948 | S. cerevisiae deletion strains, locus YLR330W, strain CHS5, stronger effect = lower value 0.95 | S. cerevisiae deletion strains, locus YLR342W, strain FKS1, stronger effect = lower value 1 | S. cerevisiae deletion strains, locus YLR357W, strain rsc2, stronger effect = lower value 1.01 | S. cerevisiae deletion strains, locus YLR370C, strain arc18, stronger effect = lower value 1.04 | S. cerevisiae deletion strains, locus YLR371W, strain rom2, stronger effect = lower value 0.961 | S. cerevisiae deletion strains, locus YLR384C, strain iki3, stronger effect = lower value 1.03 | S. cerevisiae deletion strains, locus YML016C, strain PPZ1, stronger effect = lower value 0.973 | S. cerevisiae deletion strains, locus YML120C, strain ndi1, stronger effect = lower value 1.05 | S. cerevisiae deletion strains, locus YML124C, strain tub3, stronger effect = lower value 0.989 | S. cerevisiae deletion strains, locus YMR058W, strain fet3, stronger effect = lower value 0.997 | S. cerevisiae deletion strains, locus YMR078C, strain ctf18, stronger effect = lower value 0.986 | S. cerevisiae deletion strains, locus YMR125W, strain sto1, stronger effect = lower value 1.03 | S. cerevisiae deletion strains, locus YMR129W, stronger effect = lower value 1.02 | S. cerevisiae deletion strains, locus YMR205C, strain PFK2, stronger effect = lower value 1.02 | S. cerevisiae deletion strains, locus YMR231W, strain pep5, stronger effect = lower value 1.04 | S. cerevisiae deletion strains, locus YMR307W, strain GAS1, stronger effect = lower value 0.726 | S. cerevisiae deletion strains, locus YNL071W, strain lat1, stronger effect = lower value 1.03 | S. cerevisiae deletion strains, locus YNL128W, strain TEP1, stronger effect = lower value 0.981 | S. cerevisiae deletion strains, locus YNL175C, strain NOP13, stronger effect = lower value 1 | S. cerevisiae deletion strains, locus YNL183C, strain NPR1, stronger effect = lower value 0.935 | S. cerevisiae deletion strains, locus YNL197C, strain WHI3, stronger effect = lower value 1.02 | S. cerevisiae deletion strains, locus YNL209W, strain ssb2, stronger effect = lower value 1.03 | S. cerevisiae deletion strains, locus YNL224C, strain SQS1, stronger effect = lower value 1.01 | S. cerevisiae deletion strains, locus YNL248C, strain rpa49, stronger effect = lower value 1.02 | S. cerevisiae deletion strains, locus YNL250W, strain rad50, stronger effect = lower value 0.957 | S. cerevisiae deletion strains, locus YNL271C, strain bni1, stronger effect = lower value 0.992 | S. cerevisiae deletion strains, locus YNL298W, strain CLA4, stronger effect = lower value 0.994 | S. cerevisiae deletion strains, locus YNL307C, strain MCK1, stronger effect = lower value 0.965 | S. cerevisiae deletion strains, locus YNL322C, strain KRE1 (second series), stronger effect = lower value 1.06 | S. cerevisiae deletion strains, locus YNL322C, strain KRE1, stronger effect = lower value 1 | S. cerevisiae deletion strains, locus YNR049C, strain mso1, stronger effect = lower value 1.02 | S. cerevisiae deletion strains, locus YOL012C, strain htz1 0.611 | S. cerevisiae deletion strains, locus YOL147C, strain pex11, stronger effect = lower value 0.989 | S. cerevisiae deletion strains, locus YOR001W, strain rrp6, stronger effect = lower value 1.01 | S. cerevisiae deletion strains, locus YOR061W, strain CKA2, stronger effect = lower value 0.93 | S. cerevisiae deletion strains, locus YOR069W, strain VPS5, stronger effect = lower value 0.983 | S. cerevisiae deletion strains, locus YOR070C, strain gyp1, stronger effect = lower value 1.02 | S. cerevisiae deletion strains, locus YOR080W, strain dia2, stronger effect = lower value 1.06 | S. cerevisiae deletion strains, locus YOR083W, strain WHI5 (second series), stronger effect = lower value 1.03 | S. cerevisiae deletion strains, locus YOR083W, strain WHI5, stronger effect = lower value 0.967 | S. cerevisiae deletion strains, locus YOR106W, strain vam3, stronger effect = lower value 1.03 | S. cerevisiae deletion strains, locus YOR136W, strain idh2, stronger effect = lower value 0.954 | S. cerevisiae deletion strains, locus YOR144C, strain elg1, stronger effect = lower value 0.99 | S. cerevisiae deletion strains, locus YOR184W, strain ser1, stronger effect = lower value 0.888 | S. cerevisiae deletion strains, locus YOR231W, strain MKK1, stronger effect = lower value 0.982 | S. cerevisiae deletion strains, locus YOR265W, strain rbl2, stronger effect = lower value 1.02 | S. cerevisiae deletion strains, locus YOR270C, strain vph1, stronger effect = lower value 0.972 | S. cerevisiae deletion strains, locus YOR290C, strain snf2, stronger effect = lower value 1.02 | S. cerevisiae deletion strains, locus YOR316C, strain cot1, stronger effect = lower value 0.979 | S. cerevisiae deletion strains, locus YPL051W, strain arl3, stronger effect = lower value 0.99 | S. cerevisiae deletion strains, locus YPL078C, strain atp4, stronger effect = lower value 1.04 | S. cerevisiae deletion strains, locus YPL106C, strain sse1, stronger effect = lower value 1.06 | S. cerevisiae deletion strains, locus YPL240C, strain hsp82, stronger effect = lower value 1.02 | S. cerevisiae deletion strains, locus YPL241C, strain CIN2, stronger effect = lower value 0.98 and 1 | S. cerevisiae deletion strains, locus YPL256C, strain CLN2, stronger effect = lower value 0.98 | S. cerevisiae deletion strains, locus YPR119W, strain clb2, stronger effect = lower value 0.989 | S. cerevisiae deletion strains, locus YPR141C, strain kar3, stronger effect = lower value 0.984 | S. cerevisiae deletion strains, locus YPR167C, strain met16, stronger effect = lower value 0.988 | S. cerevisiae deletion strains, strain wtn01, stronger effect = lower value 0.912
0.798 (active) and 1.01 (inactive): S. cerevisiae deletion strains, locus YJR075W, strain HOC1, stronger effect = lower value
active: S. cerevisiae deletion strains, locus YKR001C, strain vps1, stronger effect = lower value 0.793 | S. cerevisiae deletion strains, locus YLR058C, strain SHM2, stronger effect = lower value 0.858 | S. cerevisiae deletion strains, locus YLR262C, strain YPT6, stronger effect = lower value 0.59 | S. cerevisiae deletion strains, locus YLR342W, strain FKS1 (second series), stronger effect = lower value 0.707 | S. cerevisiae deletion strains, locus YLR418C, strain cdc73, stronger effect = lower value 0.698 | S. cerevisiae deletion strains, locus YML032C, strain rad52, stronger effect = lower value 0.904 | S. cerevisiae deletion strains, locus YMR223W, strain ubp8, stronger effect = lower value 0.894 | S. cerevisiae deletion strains, locus YNL067W, strain RPL9B, stronger effect = lower value 0.843 | S. cerevisiae deletion strains, locus YNL153C, strain GIM3, stronger effect = lower value 0.823 | S. cerevisiae deletion strains, locus YNL233W, strain BNI4, stronger effect = lower value 0.781 | S. cerevisiae deletion strains, locus YNR052C, strain pop2, stronger effect = lower value 0.887 | S. cerevisiae deletion strains, locus YOL006C, strain TOP1, stronger effect = lower value 0.242 | S. cerevisiae deletion strains, locus YPL055C, strain LGE1, stronger effect = lower value 0.653 | S. cerevisiae deletion strains, locus YPR163C, strain tif3, stronger effect = lower value 0.792 | S. cerevisiae strains, strain wild type, stronger effect = lower value 0.878
